Experimental data reported in PubChem BioAssay (NCI).
Compounds without any hit were thinned out: in the full panel of roughly 79,000, 15% have a hit. Unmarked numbers belong to inactive results. Activity calls are given as the source filed them. Cut-off read from the data, not from the text of the source: active = growth inhibition above about 70%; inactive = the rest.

Assay: NCI Yeast Anticancer Drug Screen. Data for the mec2-1 strain (AID 157)
Details: S. cerevisiae mec2-1 strain, active compounds read high
Method: Growth inhibition of yeast strains with defined genetic alterations is measured as a screen for potential anti-cancer activity. Selected strains with alterations in DNA damage repair or cell cycle control were exposed to compounds and growth inhibition was measured relative to vehicle treated controls. The strain used in this assay is mec2-1

[1] = at 5.0 µM (retest, dose inferred, filed as 0.5)
[2] = at 50.0 µM (retest, dose inferred, filed as 5.0)

Structure (SMILES)	growth inhibition (at 1.2 µM) [%]	growth inhibition (at 3.7 µM)	growth inhibition [1] [%]	growth inhibition (at 11.0 µM)	growth inhibition (at 33.0 µM)	growth inhibition [2]	growth inhibition (at 50.0 µM)	growth inhibition (at 100.0 µM)
O=[N+]([O-])c1cc(S(=O)(=O)Nc2ccccc2)ccc1Cl	-10	-5%	42	21%	91% (active)	99% (active)	90.5% (active)	99% (active)
COC(=O)c1n[nH]c(C)c1N=NN(C)CCC#N	2	3%	-31	99% (active)	99% (active)	98% (active)	99.2% (active)	99% (active)
O=S(=O)(c1cc(Cl)ccc1O)c1cc(Cl)ccc1O	30	93% (active)	35	99% (active)	98% (active)	100% (active)	99.7% (active)	100% (active)
CN=C(N)N/N=C(\C)c1ccc2oc3ccc(/C(C)=N/NC(N)=NC)cc3c2c1	-11	-9%	15	15%	98% (active)	99% (active)	93.6% (active)	98% (active)
COc1ccc(N2C(=O)CC(Cl)C2=O)cc1 (stereo not given)	-7	-5%	-44	-6%	64%	36%	99.5% (active)	100% (active)
